PubChem BioAssay AID1159580 (chemical genetic matrix, 2015)
About 2,000 (36%) of roughly 5,500 compounds were called active. Roughly 18% stayed inconclusive and do not appear here. Cut-off read from the data, not from the text of the source: active = normalized growth mostly below about 0.91 (no sharp cut-off); inconclusive = no clear call, values can overlap the other calls; inactive = mostly above about 0.92. This is one part of the list.

Experiment: chemical genetic growth profiling, strain panel (AID 1159580);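 note: tested at 20 µM; growth read once vehicle control cultures reached saturation at 30 °C; 1 = growth at the plate median or of vehicle wells; lower values mean less growth of the strain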
Conditions: growth OD

Measured: normalized growth

COc1ccc(OC)c(C(O)C(C)N)c1 (stereo unspecified)
inactive: S. cerevisiae deletion strains, locus YJR066W, strain TOR1, active compounds read low 0.991 | S. cerevisiae deletion strains, locus YJR075W, strain HOC1, active compounds read low 0.999 | S. cerevisiae deletion strains, locus YKL009W, strain mrt4, active compounds read low 0.995 | S. cerevisiae deletion strains, locus YKL068W, active compounds read low 0.997 | S. cerevisiae deletion strains, locus YKL085W, strain MDH1 (second series), active compounds read low 1 | S. cerevisiae deletion strains, locus YKL085W, strain MDH1, active compounds read low 1 | S. cerevisiae deletion strains, locus YKL160W, strain elf1, active compounds read low 0.983 | S. cerevisiae deletion strains, locus YKL190W, strain CNB1, active compounds read low 1.02 | S. cerevisiae deletion strains, locus YKR001C, strain vps1, active compounds read low 1 | S. cerevisiae deletion strains, locus YKR026C, strain gcn3, active compounds read low 0.994 | S. cerevisiae deletion strains, locus YKR091W, strain srl3, active compounds read low 0.989 | S. cerevisiae deletion strains, locus YLL001W, strain dnm1, active compounds read low 0.972 | S. cerevisiae deletion strains, locus YLL026W, active compounds read low 0.99 | S. cerevisiae deletion strains, locus YLL041C, strain sdh2, active compounds read low 1 | S. cerevisiae deletion strains, locus YLR027C, strain aat2, active compounds read low 0.987 | S. cerevisiae deletion strains, locus YLR039C, strain RIC1, active compounds read low 1.07 | S. cerevisiae deletion strains, locus YLR058C, strain SHM2, active compounds read low 1.01 | S. cerevisiae deletion strains, locus YLR102C, strain apc9, active compounds read low 0.992 | S. cerevisiae deletion strains, locus YLR113W, strain HOG1, active compounds read low 1.08 | S. cerevisiae deletion strains, locus YLR221C, strain rsa3, active compounds read low 0.994 | S. cerevisiae deletion strains, locus YLR258W, strain gsy2, active compounds read low 1.01 | S. cerevisiae deletion strains, locus YLR262C, strain YPT6 (second series), active compounds read low 0.999 | S. cerevisiae deletion strains, locus YLR262C, strain YPT6, active compounds read low 1.08 | S. cerevisiae deletion strains, locus YLR268W, strain sec22, active compounds read low 1 | S. cerevisiae deletion strains, locus YLR320W, strain mms22, active compounds read low 0.989 | S. cerevisiae deletion strains, locus YLR330W, strain CHS5, active compounds read low 1.01 | S. cerevisiae deletion strains, locus YLR342W, strain FKS1 (second series), active compounds read low 1.01 | S. cerevisiae deletion strains, locus YLR342W, strain FKS1, active compounds read low 0.976 | S. cerevisiae deletion strains, locus YLR357W, strain rsc2, active compounds read low 0.971 | S. cerevisiae deletion strains, locus YLR370C, strain arc18, active compounds read low 0.988 | S. cerevisiae deletion strains, locus YLR371W, strain rom2, active compounds read low 0.989 | S. cerevisiae deletion strains, locus YLR384C, strain iki3, active compounds read low 0.987 | S. cerevisiae deletion strains, locus YLR418C, strain cdc73, active compounds read low 1.02 | S. cerevisiae deletion strains, locus YML016C, strain PPZ1, active compounds read low 1.02 | S. cerevisiae deletion strains, locus YML032C, strain rad52, active compounds read low 0.977 | S. cerevisiae deletion strains, locus YML120C, strain ndi1, active compounds read low 0.997 | S. cerevisiae deletion strains, locus YML124C, strain tub3, active compounds read low 0.993 | S. cerevisiae deletion strains, locus YMR078C, strain ctf18, active compounds read low 0.987 | S. cerevisiae deletion strains, locus YMR125W, strain sto1, active compounds read low 0.994 | S. cerevisiae deletion strains, locus YMR129W, active compounds read low 0.978 | S. cerevisiae deletion strains, locus YMR205C, strain PFK2, active compounds read low 1 | S. cerevisiae deletion strains, locus YMR223W, strain ubp8, active compounds read low 0.996 | S. cerevisiae deletion strains, locus YMR231W, strain pep5, active compounds read low 0.99 | S. cerevisiae deletion strains, locus YMR263W, strain SAP30, active compounds read low 1.03 | S. cerevisiae deletion strains, locus YMR307W, strain GAS1, active compounds read low 0.992 | S. cerevisiae deletion strains, locus YNL067W, strain RPL9B, active compounds read low 1.02 | S. cerevisiae deletion strains, locus YNL071W, strain lat1, active compounds read low 1 | S. cerevisiae deletion strains, locus YNL128W, strain TEP1, active compounds read low 1.01 | S. cerevisiae deletion strains, locus YNL153C, strain GIM3, active compounds read low 1.04 | S. cerevisiae deletion strains, locus YNL175C, strain NOP13, active compounds read low 0.996 | S. cerevisiae deletion strains, locus YNL183C, strain NPR1, active compounds read low 1.01 | S. cerevisiae deletion strains, locus YNL197C, strain WHI3, active compounds read low 1.01 | S. cerevisiae deletion strains, locus YNL209W, strain ssb2, active compounds read low 1 | S. cerevisiae deletion strains, locus YNL224C, strain SQS1, active compounds read low 1.01 | S. cerevisiae deletion strains, locus YNL233W, strain BNI4, active compounds read low 1.02 | S. cerevisiae deletion strains, locus YNL248C, strain rpa49, active compounds read low 0.997 | S. cerevisiae deletion strains, locus YNL250W, strain rad50, active compounds read low 0.978 | S. cerevisiae deletion strains, locus YNL271C, strain bni1, active compounds read low 1 | S. cerevisiae deletion strains, locus YNL298W, strain CLA4, active compounds read low 1 | S. cerevisiae deletion strains, locus YNL307C, strain MCK1, active compounds read low 0.976 | S. cerevisiae deletion strains, locus YNL322C, strain KRE1 (second series), active compounds read low 0.991 | S. cerevisiae deletion strains, locus YNL322C, strain KRE1, active compounds read low 1.01 | S. cerevisiae deletion strains, locus YNR049C, strain mso1, active compounds read low 0.99 | S. cerevisiae deletion strains, locus YNR052C, strain pop2, active compounds read low 0.992 | S. cerevisiae deletion strains, locus YOL006C, strain TOP1, active compounds read low 1.13 | S. cerevisiae deletion strains, locus YOL012C, strain htz1 1.17 | S. cerevisiae deletion strains, locus YOL147C, strain pex11, active compounds read low 0.979 | S. cerevisiae deletion strains, locus YOR001W, strain rrp6, active compounds read low 0.992 | S. cerevisiae deletion strains, locus YOR061W, strain CKA2, active compounds read low 1.02 | S. cerevisiae deletion strains, locus YOR069W, strain VPS5, active compounds read low 1.01 | S. cerevisiae deletion strains, locus YOR070C, strain gyp1, active compounds read low 0.999 | S. cerevisiae deletion strains, locus YOR080W, strain dia2, active compounds read low 0.99 | S. cerevisiae deletion strains, locus YOR083W, strain WHI5 (second series), active compounds read low 1.01 | S. cerevisiae deletion strains, locus YOR083W, strain WHI5, active compounds read low 0.961 | S. cerevisiae deletion strains, locus YOR106W, strain vam3, active compounds read low 0.986 | S. cerevisiae deletion strains, locus YOR136W, strain idh2, active compounds read low 0.982 | S. cerevisiae deletion strains, locus YOR144C, strain elg1, active compounds read low 0.985 | S. cerevisiae deletion strains, locus YOR184W, strain ser1, active compounds read low 0.978 | S. cerevisiae deletion strains, locus YOR231W, strain MKK1, active compounds read low 1.07 | S. cerevisiae deletion strains, locus YOR265W, strain rbl2, active compounds read low 0.997 | S. cerevisiae deletion strains, locus YOR270C, strain vph1, active compounds read low 1.01 | S. cerevisiae deletion strains, locus YOR290C, strain snf2, active compounds read low 1.01 | S. cerevisiae deletion strains, locus YOR316C, strain cot1, active compounds read low 0.991 | S. cerevisiae deletion strains, locus YPL051W, strain arl3, active compounds read low 0.991 | S. cerevisiae deletion strains, locus YPL055C, strain LGE1, active compounds read low 1.06 | S. cerevisiae deletion strains, locus YPL078C, strain atp4, active compounds read low 0.961 | S. cerevisiae deletion strains, locus YPL106C, strain sse1, active compounds read low 1.01 | S. cerevisiae deletion strains, locus YPL240C, strain hsp82, active compounds read low 0.991 | S. cerevisiae deletion strains, locus YPL241C, strain CIN2, active compounds read low 1.01 | S. cerevisiae deletion strains, locus YPL256C, strain CLN2, active compounds read low 1.06 | S. cerevisiae deletion strains, locus YPR119W, strain clb2, active compounds read low 0.988 | S. cerevisiae deletion strains, locus YPR141C, strain kar3, active compounds read low 0.984 | S. cerevisiae deletion strains, locus YPR163C, strain tif3, active compounds read low 0.98 | S. cerevisiae deletion strains, locus YPR167C, strain met16, active compounds read low 0.996 | S. cerevisiae deletion strains, strain wtn01, active compounds read low 1.01 | S. cerevisiae strains, strain wild type, active compounds read low 1.01
